Most compounds without a hit are left out; they make up all but 4.8% or so of the library.
Wee1 degr inh: Wee1 degradation inhibitors, primary screen, cell-based, HeLa, Wee1K328M-luciferase, luminescence. Wee1-like protein kinase (Homo sapiens), P30291. HeLa Luc-Wee1K328M stability; 100% = proteasome inhibitor MG132 effect. reporter increase, % at 5 µM. 220,000 tested, 1.2% active;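 active means activation above the mean of all tested compounds plus 3 SD, set per screening run, cut at about 8.8% in these data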;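 further: cells exposed to compound for 20 h before luminescence read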
Target sequence (P30291 whole entry K328M): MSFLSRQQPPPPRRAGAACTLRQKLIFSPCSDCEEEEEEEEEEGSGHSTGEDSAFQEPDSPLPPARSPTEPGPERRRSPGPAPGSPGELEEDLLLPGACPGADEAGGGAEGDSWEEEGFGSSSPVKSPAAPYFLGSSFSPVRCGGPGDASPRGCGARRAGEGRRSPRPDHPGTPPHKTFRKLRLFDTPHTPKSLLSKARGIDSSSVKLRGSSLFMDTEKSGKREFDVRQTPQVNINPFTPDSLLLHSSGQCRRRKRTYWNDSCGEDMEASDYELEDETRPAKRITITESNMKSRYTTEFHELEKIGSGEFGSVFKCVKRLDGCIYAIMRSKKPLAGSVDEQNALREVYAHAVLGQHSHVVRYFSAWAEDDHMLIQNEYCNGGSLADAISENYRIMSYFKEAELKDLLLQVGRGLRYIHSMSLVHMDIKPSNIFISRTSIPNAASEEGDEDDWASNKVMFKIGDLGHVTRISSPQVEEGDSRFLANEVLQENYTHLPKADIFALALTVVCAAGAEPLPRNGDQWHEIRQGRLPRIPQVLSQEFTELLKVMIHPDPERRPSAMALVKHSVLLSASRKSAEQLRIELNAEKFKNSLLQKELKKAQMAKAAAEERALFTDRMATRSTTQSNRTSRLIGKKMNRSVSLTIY
STAT1 act: STAT1 signaling activators, primary screen, cell-based, HTS, luciferase reporter. NIH 3T3 STAT1-luciferase reporter, IFN-gamma, luminescence; 100% = IFN-gamma alone, no compound. AID 932, 2007. activation (% of control), % at 5.5 µM. 200,000 tested, 2.6% active;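 active means activation above the screen-wide mean activation plus 3 SD, cut at about 130% in these data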
Hsp70 act: Hsp70 transcriptional activators, primary screen, cell-based, HeLa, Hsp70 promoter luciferase, luminescence, 10 µM. activation, % at 10 µM. HeLa Hsp70 promoter luciferase reporter; scaled: vehicle 0, proteasome-inhibitor control 100%. 200,000 tested, 0.04% active;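 active means activation above the mean across all tested compounds plus 3 SD, cutoff set per campaign, cut at about 5.5% in these data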
APP 5UTR inh: inhibitors of APP translation via 5'UTR reporter, primary screen, APP 5'UTR luciferase, SH-SY5Y cells; inhibition, % at 2 µM; 190,000 tested, 0.82% active; SH-SY5Y APP 5'UTR-luciferase reporter, luminescence;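 active means inhibition above a set limit, derived from the sample mean plus 3 SD, cut at about 45% in these data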
NF-kB expr up: activators of NF-kB expression in neurons, primary screen, cell-based, HTS | human neuronal cells, NF-kB reporter expression; active compounds read high | fold change at 12.5 µM | 190,000 tested, 1.6% active; in the data active means fold change above about 3.3
APP 5'UTR act: activators of APP 5'UTR luciferase reporter, primary screen, SH-SY5Y cells | SH-SY5Y APP 5'UTR luciferase reporter, luminescence; zero percent = DMSO vehicle wells | AID 1276, 2008 | activation, % at 2 µM | 190,000 tested, 1% active;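 active means activation above a set limit, based on mean plus 3 SD of controls, cut at about 140% in these data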
Each line names hits and unclear results; the compound was inactive in the other large screens.

Cc1ccc(-n2c(C(C)C)nc3oc4ccccc4c(=O)c3c2=O)cc1	Wee1 degr inh 10.3 (no result: STAT1 act, Hsp70 act, APP 5UTR inh, NF-kB expr up, APP 5'UTR act)
COc1ccc(-c2cn3c4c(sc3n2)CCCC4)cc1	NF-kB expr up 7.36
CCOC(=O)/C(=N/Nc1ccc(C)cc1)S(=O)(=O)c1ccc(Cl)cc1	APP 5UTR inh 63
CCOc1cc(CNCCc2c[nH]c3ccccc23)cc(Cl)c1OCC(N)=O	none (no result: STAT1 act, Hsp70 act, APP 5UTR inh, NF-kB expr up, APP 5'UTR act)
O=S(=O)(c1ccc(Cl)s1)N1CCCc2cccc(O)c21	Wee1 degr inh 9.2
C=CCNC(=S)NNC(=O)c1cccn(Cc2ccc(Cl)cc2Cl)c1=O	none
Cn1c(SCc2ccc(F)cc2)nnc1-c1ccccn1	STAT1 act 139.7
COc1cc(C(=O)NC(CCSC)C(=O)OCc2cc([N+](=O)[O-])cc3c2OCOC3)cc(OC)c1OC (configuration not stated)	Wee1 degr inh 9.6
Cc1cc(-c2ccccc2)n[nH]1	none
COc1ccc(C(=O)C2CCCN(Cc3nc4ccccc4nc3C)C2)cc1OC (configuration not stated)	none (no result: NF-kB expr up)
Cc1nc(SCC(=O)Nc2ccnc3ccccc23)n[nH]1	none
CN1/C(=C/C(=O)c2nc(S(C)(=O)=O)ncc2Cl)C(C)(C)c2ccccc21	APP 5UTR inh 56.6
O=C(Nc1ccc(-c2nc3ccccc3[nH]2)cc1)c1ccco1	STAT1 act 141.0, APP 5'UTR act 169.2
O=C1NC(c2cccs2)Nc2sc3c(c21)CCCC3 (configuration not stated)	Wee1 degr inh 8.9
O=C(Nc1nc(-c2nc3ccccc3s2)cs1)c1ccco1	none
Cc1cccc(NC(=O)Cn2nnc3ccccc32)c1	STAT1 act 130
CCCCC(=O)NC(c1ccccc1OC)c1ccc2cccnc2c1O (configuration not stated)	none (no result: STAT1 act, Hsp70 act, APP 5UTR inh, NF-kB expr up, APP 5'UTR act)
COCCNc1nc2sc3c(c2c(=O)n1Cc1ccco1)CCCCC3	STAT1 act 129
[N-]=C=C1C(=O)NC(=O)C([n+]2ccc(-c3ccncc3)cc2)C1c1ccccc1C(F)(F)F (configuration not stated)	none (no result: STAT1 act, Hsp70 act, APP 5UTR inh, NF-kB expr up, APP 5'UTR act)
CCCOc1ccc(/C=N/Nc2ccccc2[N+](=O)[O-])c(O)c1	APP 5'UTR act 172.7
N#CC1=C(SCC(=O)c2ccc(Br)cc2)NC2=C(C(=O)CCC2)C1c1ccco1 (configuration not stated)	Wee1 degr inh 11, APP 5UTR inh 67
O=C(NNc1ncnc2c1cnn2-c1ccc(F)cc1)c1cccs1	none
CCN(CC)C(=O)CSc1nnc(-c2ccncc2)n1N	none
O=C1OC(C(=O)Nc2nccs2)Cc2ccccc21 (configuration not stated)	none (no result: APP 5UTR inh, APP 5'UTR act)
CCn1nc2cc(C(=O)NCCc3cccs3)ccc2c1OC	STAT1 act 133.1, NF-kB expr up 3.97
O=C1c2ccccc2C(=O)N1CCCCSc1nc2ccccc2o1	none
CCc1c(C)c(C#N)c2nc3ccccc3n2c1Cl	APP 5UTR inh 95.0
Cc1noc(-c2ccccc2)c1NC(=O)Nc1ccc(Cl)cc1	none (no result: STAT1 act, Hsp70 act, APP 5UTR inh, NF-kB expr up, APP 5'UTR act)
CC(C)CNC(=O)CN1C(=O)NC(Cc2c[nH]c3ccccc23)C1=O (configuration not stated)	none
Cc1ccc(/C(N)=N/OC(=O)/C=C/c2ccccc2)cc1	none
O=C1NC(c2ccc(Br)cc2)=N/C1=C/c1ccco1	APP 5'UTR act 140.1
N/C(=N\OC(=O)c1ccc(Br)cc1)c1ccncc1	STAT1 act 143
O=C(COc1ccc(Br)cc1)N1CCN(S(=O)(=O)/C=C/c2ccccc2)CC1	APP 5UTR inh 69
CCN(CC)c1ccc(/C=N/NC(=O)CCC(=O)NCc2ccccc2)c(O)c1	APP 5UTR inh 52
CCN(CC)c1ccc(/C=N/Nc2nc(C)cc(=O)[nH]2)c(O)c1	APP 5UTR inh 85
c1ccc(Cc2cc(-c3ccccc3)on2)cc1	STAT1 act 132
Cc1ccc(-c2cc(C(=O)N/N=C/c3c(C)nn(-c4ccccc4)c3C)[nH]n2)cc1	APP 5UTR inh 94.9
Cn1cc(Cl)c(C(=O)Nc2nc3ccccc3s2)n1	STAT1 act 148.0, NF-kB expr up 4.4, APP 5'UTR act 146.2
O=c1oc2ccccc2n1CSC1=NCCS1	NF-kB expr up 4.2
CN(C(=O)c1cc2sccc2n1C)C1CCCCC1	STAT1 act 142
Cc1ccccc1NC(=S)N/N=C/c1ccc(O)cc1O	none (no result: STAT1 act, Hsp70 act, APP 5UTR inh, NF-kB expr up, APP 5'UTR act)
O=C1C2C3C=CC(C3)C2C(=O)N1c1ccncc1 (configuration not stated)	none
C/C(=N\Nc1ccccn1)c1ccc(C(C)C)cc1	none
CCCn1c(SCc2nc3ccccc3s2)n[nH]c1=O	STAT1 act 134.0
COc1ccccc1OS(=O)(=O)c1ccc(NC(C)=O)cc1	none
CSc1nsc(SC)c1NC(=O)N1CCCC1	none
CC(=O)NS(=O)(=O)c1ccc(NC(=O)CCC2CCCC2)cc1	APP 5UTR inh 52.5
Cc1cc([N+](=O)[O-])nn1CC(=O)Nc1cc(F)ccc1F	none
CN(C)/C=N/c1c(C(=O)NCc2ccccc2)nnn1Cc1ccccc1	none
O=C(/C=C\Nc1cccc(F)c1)c1ccc2c(c1)OCO2	APP 5'UTR act 196.0
Nc1nnnn1/N=C\c1ccc(Cl)c([N+](=O)[O-])c1	none
Cc1nn(-c2ccccc2)c(Cl)c1/C=N/Nc1nc2ccccc2n1C	STAT1 act 145.0
CC(=O)Oc1cccc(N2C(=O)c3ccc(C(=O)O)cc3C2=O)c1	none
Cc1nn(-c2ccccc2)c2c1C(c1ccc(Br)s1)C(C#N)=C(N)O2 (configuration not stated)	Wee1 degr inh 9.1
Cc1cc(C)nc(NS(=O)(=O)c2ccc(NC(=O)COc3ccccc3)cc2)n1	none
N/C(=N\OC(=O)c1ccc(Br)o1)c1ccccn1	NF-kB expr up 3.7, APP 5'UTR act 149
N/C(=N\OC(=O)c1ccccc1)c1ccccn1	APP 5'UTR act 150
Cc1ccc(-c2nnc(-c3cccc(Br)c3)o2)cc1	NF-kB expr up 3.7
O=C(Nc1nc2cc3c(cc2s1)OCCO3)c1ccncc1	STAT1 act 132.3, APP 5'UTR act 153.4
O=C(Nc1nnc(SCc2ccc(F)cc2)s1)c1ccc2ncsc2c1	none (no result: APP 5UTR inh, APP 5'UTR act)
O=C(NCc1ccc(F)cc1)c1cc(-c2ccco2)on1	none
CC(=O)Nc1ccc(C#Cc2ccc(NC(C)=O)cc2)cc1	none

Assay outcomes deposited in PubChem BioAssay by several laboratories.
